Experimental findings from ChEMBL document CHEMBL4513216, “Probing the Open Global Health Chemical Diversity Library for Multistage-Active Starting Points for Next-Generation Antimalarials” (ACS Infect Dis, 2020) are described below.

Molecules are shown by their SMILES. The campaign covered roughly 65,000 compounds. About 2,100 (3.2%) showed an effect of 50% or more. The median lay at about -52%. This excerpt belongs to a sample that is enriched for strong results.

This test has as its system Plasmodium falciparum. Kind of test: Screen against P. falciparum Asexual Blood Stage (ABS), at 5uM. It is filed as functional, Dd2. Particulars: tested at 5 uM.
Regarding `COCCn1c(-c2cccc(OC)c2)cnc1NC(=O)NCCC(C)C`, the INHIBITION is on record as -63.4%.

As for `O=C(NCC(=O)N1CCCC1)c1nn(-c2ccccc2F)cc1O`, the INHIBITION is on record as -120%. Consider `O=C(Cc1ccc2c(c1)CCCC2)N[C@@H]1CC[C@@H](n2ccnc2)[C@@H]1O`, for which the INHIBITION is given as -119%.

In the case of `Cc1nccn1CC1CCCN1S(=O)(=O)Cc1cccc(F)c1` (stereo not drawn), the INHIBITION is -54%.

For `Cn1cc(-c2cnc3n2CCC32CCN(S(=O)(=O)C3CC3)CC2)cn1`, the INHIBITION is -61.5%. In the case of `CCOc1cc(C)nc(N2CCN(C(=O)C(C)NC(C)=O)CC2)n1` (stereo not drawn) it was -92.3%. In the case of `COCCN1CCC(NC(=O)Nc2cccc(F)c2)C1` (stereo not drawn) it was -54.6%; in that of `CC1CCCCN1CCNC(=O)c1ccn(-c2cccc(F)c2)n1` (stereo not drawn), 64.3%. In the case of `CCOC(=O)c1ccccc1NC(=O)CN(C)Cc1ccccc1Cl` it was 8.05%. For the compound `Cc1c(NC(=O)N(C)CCO)cccc1OC1CCCC1`, the INHIBITION is -65.2%. In the case of `CCCNS(=O)(=O)Cc1ccc(Br)cc1` it was -14.1%. Take `O=S(=O)(c1ccccc1)N1CCC2(CCCN2Cc2cccc(Cl)c2)C1` (stereo not drawn): the INHIBITION is reported as 18.8%. In the case of `COCc1ncc(CN2CC[C@@H](NC(=O)c3cccnc3)[C@H](O)C2)cn1` it was -35.5%. In the case of `OCCCN1CCc2onc(C(c3ccccc3)c3ccccc3)c2C1` it was 49.4%; in that of `COc1ccc(OCCc2sc(C3(O)CCCNCC3)nc2C)cc1` (stereo not drawn), 5.84%.

Regarding `c1cnc(N2CC3(CCN(CC4CCOC4)CC3)c3ccccc32)nc1` (stereo not drawn), the INHIBITION is on record as -5.4%.

Consider `CN1CC[C@H]2[C@H](C[C@@H](Cn3cncn3)N2c2nccs2)C1`, for which the INHIBITION is -37.1%. As for `Cc1c(C(=O)NCCC(=O)N2CCCC2)cccc1-c1ccccn1`, the INHIBITION was -47.4%.

As for `Cc1cc2[nH]c(CN3CCCCC3c3cccc(F)c3)cc(=O)n2n1` (stereo not drawn), the INHIBITION is recorded as -64.9%. In the case of `Cc1ncc(CN(C)CC(O)c2cccc(C(F)(F)F)c2)s1` (stereo not drawn) it was 54.7%; in that of `COCCCN1CCN([C@@H]2c3ccccc3C3(CCNCC3)[C@H]2O)CC1`, -68.7%. In the case of `Cc1noc([C@@H]2CCO[C@@H]3CCN(Cc4ccc(C)s4)C[C@@H]32)n1` it was 10.3%; in that of `c1ccc2oc(CCCN3CCCC3c3noc(C4CC4)n3)nc2c1` (stereo not drawn), -21.2%; in that of `CC1CCc2nn(CCNC(=O)Cc3ccc(F)cc3)c(=O)cc2C1` (stereo not drawn), -65.3%.

In the case of `Cc1nc(N2CCCC2)ncc1-c1cc(O)nc(N2CCOCC2)n1`, the INHIBITION is -32.6%. In the case of `COCC(=O)N1CCCC(c2cc(C(F)F)n3ncnc3n2)C1` (stereo not drawn) it was 10.4%. The result for `CC(CNC(=O)c1ccc(Cl)cc1F)N1CCCC1` (stereo not drawn) reads -2.96%. On to `COc1cccc(OCCNCc2c(C)nn(C)c2N(C)C)c1`, for which the INHIBITION was -31.9%.

Consider `Cc1ccsc1CN(c1nc(CCN)nc2ccccc12)C1CC1`, for which the INHIBITION is 51.4%. The result for `CC(C)c1nc(O)c2nnn(C[C@@H]3CCCN(Cc4cccs4)C3)c2n1` reads -32.9%; that for `COc1ccc(CNCc2ccnc(N3CCCCC3)c2)cc1OC`, -9.72%. The result for `O=C(C1CC1)N1CCc2ccccc2C12CCNCC2` reads -55.8%; that for `CCN1CCC(NC(=O)c2ccc(F)cc2I)CC1`, 50%; that for `CN(C)c1nc(N)nc(CN2CCC(c3nc4ccccc4o3)CC2)n1`, 7.31%.

As for `CN(Cc1cncnc1)[C@@H]1CN(Cc2ccco2)C[C@@H]2CCCO[C@@H]21`, the INHIBITION is -7.65%. In the case of `COc1ccccc1NC(=O)CC(C)NCc1scnc1C` (stereo not drawn) it was -27.4%. In the case of `Cc1ccnn1CCC(=O)N1C[C@@H]2CC[C@H]1CN(CC(=O)N(C)C)C2` it was -46.9%; in that of `COc1c(CNC2CCOc3c(Cl)cccc32)c(C)nn1C` (stereo not drawn), 10.1%; in that of `COc1cccc(CN2CCN(c3ccc4nncn4n3)C(C)C2)c1` (stereo not drawn), -39.5%. The result for `CC(C)CCN1C2(CCN(Cc3nccs3)C2)c2ccccc2S1(=O)=O` (stereo not drawn) reads -17.8%; that for `Cc1nc(C)n(CC2CCCN(CC(=O)Nc3ccncc3)C2)n1` (stereo not drawn), 60.6%.

For `CN(C)CC1CSCCCN1S(=O)(=O)c1ccc(C(F)(F)F)cc1` (stereo not drawn), the INHIBITION is given as 60.7%. The result for `CCn1cc(CNC(=O)CC(C)C)cn1` reads -153%; that for `Cc1cc2n(n1)CC(CNCc1ccc(OCC3CC3)nc1)CN2` (stereo not drawn), -101%; that for `CC(C)C1=NOC2(CCN(Cc3c[nH]c4ccccc34)CC2)C1`, 2.84%. `CC(C)CC(C)NCc1cccnc1N1CCOCC1` (stereo not drawn): the INHIBITION was 60.8%. In the case of `O=S(=O)(NCC1(O)CCOc2ccccc21)c1ccc(Br)s1` (stereo not drawn) it was 59.2%. In the case of `CC(C)(C)NC(=O)Cn1c(=O)n(Cc2ccco2)c2ncccc21` it was -56.2%. The result for `COCc1ccccc1CNC(=O)CN1CCCC1c1noc(C)n1` (stereo not drawn) reads 51.2%; that for `O=C(COc1ccccc1)N1C[C@@H]2COC[C@]2(COc2cccnc2)C1`, -110%. Take `Cc1cccc(COC[C@@]23CCC[C@@H]2CN(S(=O)(=O)N(C)C)C3)n1`: the INHIBITION is reported as -12.3%.

For `c1coc(CN2CC[C@H]3O[C@@H](COCC4CC4)CC[C@H]32)c1`, the INHIBITION is reported as -93.2%. In the case of `COc1ccc([C@@H]2CN(Cc3ccncc3)C[C@H]2N(C)C)cc1`, the INHIBITION is listed as -36.3%.
